# Unmarked numbers belong to inactive results. Inconclusive results are not listed. A call without a number means that no potency is given here. Active and inactive are the calls of the source. Unless noted, calls come from the whole dose curve; as a rule, active = well fitted curve in the direction sought with a large enough effect; inconclusive = small, poorly fitted or top-dose-only effect, or another doubt; inactive = no such curve, though single readings can be large; an effect the other way counts as inactive or inconclusive.
# Tests used:
# [1] = Cell Viability - BJ (AID 421; calls by dose curve;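 note: potency is the fitted concentration of half-maximal effect; cells exposed to compound for 40 hours at 37 °C before readout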); conditions: BJ fibroblast viability, qHTS
# Procedure, shortened: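 Cytotoxicity in human BJ foreskin fibroblasts is scored as loss of cellular ATP after a 40-hour exposure, measured by luciferase luminescence. Controls are DMSO and 100 uM tamoxifen.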
# [2] = Cell Viability - Jurkat (AID 426;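 active = dose-dependent loss of cell ATP signal giving a full or clear fitted curve, ranked by lower potency value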;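 note: potency is the fitted concentration of half-maximal effect; cells exposed to compound for 40 hours at 37 °C before ATP read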); conditions: qHTS
# Procedure, shortened: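 Cells of the human T-cell leukemia line Jurkat (E6-1) are seeded at 5000 per well, treated with compound across a concentration range for 40 hours at 37 °C, then lysed with CellTiter-Glo; luminescence reports ATP.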
# [3] = Cell Viability - Hek293 (AID 427;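 active = compounds whose dose-response curve shows a full or clear partial loss of cell viability, called from curve shape rather than a numeric limit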;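 note: potency is the fitted concentration of half-maximal effect; cells exposed to compound for 40 hours at 37 °C before reading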); conditions: qHTS
# Procedure, shortened: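 qHTS, human embryonic kidney (adenovirus-transformed) cells; 40 hr cpd, 37 °C; CellTiter-Glo ATP luminescence. Norm: DMSO = 0, 100 uM tamoxifen = 100% inhibition. Hill-fit AC50.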
# [4] = Cell Viability - HepG2 (AID 433; calls by dose curve;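 note: potency is the fitted concentration of half-maximal effect; potency for ATP loss meaning cytotoxicity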); conditions: qHTS
# Procedure, shortened: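 Cytotoxicity is scored as loss of intracellular ATP in HepG2 cells exposed to compounds for 40 h. Concentration-response curves, normalized to DMSO and 100 uM tamoxifen, give AC50 values.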
# [5] = Cell Viability - MRC5 (AID 434; calls by dose curve;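 note: potency is the fitted concentration of half-maximal effect; potency reflects cytotoxicity seen as loss of intracellular ATP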); conditions: MRC5 lung fibroblast viability, qHTS
# Procedure, shortened: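 AC50 values come from Hill-equation fits of intracellular ATP loss, measured by CellTiter-Glo luminescence. Normal lung fibroblasts (MRC5) had 40 hr compound treatment at 37 C, normalized between DMSO and 100 uM tamoxifen.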
# [6] = Cell Viability - SK-N-SH (AID 435; calls by dose curve;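 note: potency is the fitted concentration of half-maximal effect; compound exposure lasted 40 h at 37 °C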); conditions: SK-N-SH neuroblastoma cell viability qHTS
# Procedure, shortened: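 Cells seeded at 1500 per well and incubated 5 hr at 37 °C. Compound added, then 40 hr at 37 °C. CellTiter-Glo added, 20 min at room temperature, luminescence read.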
# [7] = target: Mitogen-activated protein kinase 10 (Mus musculus) (UniProt Q61831); test: JNK3 AlphaScreen Assay (AID 530; active = well fitted curve in either direction with a large enough effect, not every such curve was filed as active;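 note: kinase came from lysate of stimulated human HepG2 cells; signal reports phosphorylation of biotinylated GST-cJun 1-79 at Ser73 with 10 µM ATP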); conditions: JNK3 lysate, c-Jun phosphorylation; series mostly up to 57.1 µM
# Procedure, shortened: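 qHTS titrations with 15 min compound pre-incubation before adding ATP (10 uM final). Read-out: AlphaScreen of Ser73-phosphorylated biotin-GST-cJun using HepG2 lysate JNK3 activated by IL-1β and TNFα.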
# [8] = Cell Viability - N2a (AID 540); conditions: N2a mouse neuroblastoma cell viability; activity change, negative = cytotoxicity: at 92.2 µM (top of the series);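 note: cells exposed to compound for 40 h at 37 °C; nearly all actives have a fitted effect of over 45% in size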; note: potency is the fitted concentration of half-maximal effect
# Procedure, shortened: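 Cytotoxicity was scored as loss of cellular ATP in N2a cells, a mouse neuroblastoma line. Compounds are applied in a qHTS concentration series for 40 hr at 37 °C.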
# [9] = Cell Viability - HUV-EC-C (AID 542); conditions: HUV-EC-C endothelial cell viability, qHTS; series mostly up to 92.2 µM; note: nearly all actives have a fitted effect of over 35% in size
# Procedure, shortened: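 Cells were seeded at 1000 per well and incubated 5 hr at 37 °C before compound addition. After 40 hr at 37 °C, CellTiter-Glo reagent was added for 20 min and luminescence read. AC50 values came from Hill-equation modelling.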
# [10] = Cell Viability - H-4-II-E (AID 543); conditions: H-4-II-E rat hepatoma viability; series mostly up to 92.2 µM; note: nearly all actives have a fitted effect of over 35% in size; note: potency is the fitted concentration of half-maximal effect
# Procedure, shortened: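 Cells seeded at 1500 per well and rested 5 hr; compounds added; 40 hr incubation at 37 °C; CellTiter-Glo added, 20 min at room temperature; luminescence read. Hill-equation fits gave AC50.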
# [11] = Cell Viability - SH-SY5Y (AID 544); conditions: SH-SY5Y neuroblastoma cell viability; viability change, negative = cytotoxic: at 92.2 µM (top of the series); note: nearly all actives have a fitted effect of over 55% in size; note: potency is the fitted concentration of half-maximal effect
# Procedure, shortened: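 Cells were plated at 1500 per well and allowed 5 hr at 37 °C. Compounds were added across a concentration range and incubated 40 hr at 37 °C. CellTiter-Glo was added for 20 min at room temperature before luminescence reading.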
# [12] = Cell Viability - Renal Proximal Tubule (AID 545); conditions: renal proximal tubule cells viability, primary cells of rat origin; series mostly up to 91.7 µM; note: nearly all actives have a fitted effect of over 40% in size; note: potency is the fitted concentration of half-maximal effect
# Procedure, shortened: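 Cytotoxicity is scored as a concentration-dependent drop in cellular ATP in primary rat renal proximal tubule cells exposed for 40 hr. AC50 derives from Hill modelling.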
# [13] = Cell Viability - Mesenchymal (AID 546); conditions: mesenchymal cells viability, qHTS; series mostly up to 91.7 µM;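 note: cells exposed to compound for 40 hours before reading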; note: potency is the fitted concentration of half-maximal effect
# Procedure, shortened: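 CellTiter-Glo luminescence (intracellular ATP, 20 min room temperature) after 40 hr compound exposure at 37 °C of 1000 glomerulus-derived human kidney mesenchymal cells/well; AC50 values obtained by fitting qHTS concentration-response data to the Hill equation.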
# [14] = Cellular Toxicity (caspase-3) HepG2 (AID 654); conditions: HepG2 caspase-3 activation, luminescence; series mostly up to 92.2 µM; note: potency is the fitted concentration of half-maximal effect;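 for caspase-3 activation: cells exposed to compound for 16 hours before reading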
# Procedure, shortened: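 Caspase 3/7 activation in HepG2 is measured as rising luminescence after a 16 hr treatment at 37 °C. Values are scaled between DMSO basal and 100 uM tamoxifen, and AC50 is fitted with the Hill equation.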
# [15] = Cellular Toxicity (caspase-3) Jurkat (AID 655); conditions: Jurkat caspase-3 activation, luminescence; caspase-3 activation: at 92.2 µM (top of the series), DMSO = 0%, tamoxifen = 100%;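 note: cells exposed to compound for 16 h at 37 °C before reading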
# Procedure, shortened: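 Caspase 3/7 activation is scored as increased luminescence in Jurkat cells cultured with compound for 16 hours in complete medium. AC50 values come from Hill fits of qHTS concentration-response data normalized to DMSO and 100 uM tamoxifen controls.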
# [16] = Cellular Toxicity (caspase-3) HUV-EC-C (AID 656); conditions: HUV-EC-C cells, caspase-3 activation (apoptosis), vehicle = 0, 100 µM tamoxifen = 100%; series mostly up to 92.2 µM
# Procedure, shortened: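 Read-out: luminescence proportional to caspase 3/7 activity, measured 20 min after adding Caspase-Glo 3/7 reagent. Cells (HUV-EC-C) had received compound for 16 hr at 37°C. Increases relative to DMSO and 100 uM tamoxifen gave concentration-response AC50 values.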
# [17] = Cellular Toxicity (caspase-3) SHSY5Y (AID 657); conditions: SH-SY5Y caspase-3 activation, DMSO zero, 10 µM staurosporine = 100%; series mostly up to 91.7 µM;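 note: cells exposed to compound for 16 hours at 37 °C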
# Procedure, shortened: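 Cells plated and incubated 5 h at 37 °C, dosed over a concentration range, incubated 16 h, then given Caspase-Glo 3/7 reagent for 1 h at room temperature before luminescence reading. Staurosporine (10 uM) defined full stimulation.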
# [18] = Cellular Toxicity (caspase-3) BJ (AID 658); conditions: BJ fibroblasts, luminescence, normalized: DMSO 0%, staurosporine 100%; series mostly up to 91.7 µM
# Procedure, shortened: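 Caspase-Glo 3/7 luminescence, read 1 hr after reagent at room temperature, in normal BJ fibroblasts exposed 16 hours at 37 °C. AC50 values from Hill-equation concentration-response, scaled between DMSO basal and 10 uM staurosporine as 100%.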
# [19] = Cellular Toxicity (caspase-3) MRC-5 (AID 659); conditions: MRC-5 cells, luminescence, normalized: DMSO 0%, 10 µM staurosporine 100%; series mostly up to 91.7 µM
# Procedure, shortened: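 Luminescent Caspase-Glo 3/7 read-out (1 h, room temperature) after a 16 h, 37 °C compound exposure of MRC-5 lung fibroblasts at 1500 cells/well. Concentration-response AC50 from Hill equation; 0% DMSO, 100% 10 uM staurosporine.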
# [20] = Cell Viability - NIH 3T3 (AID 541); conditions: NIH 3T3 cell viability, qHTS; activity change, negative = cytotoxicity: at 92.2 µM (top of the series); note: nearly all actives have a fitted effect of over 25% in size
# Procedure, shortened: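 Cells seeded at 1000/well, rested 5 hr at 37 °C, then dosed and incubated 40 hr at 37 °C. CellTiter-Glo added, 20 min room temperature, luminescence read. AC50 by Hill fit.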
smiles,measurement,setting,value
COc1ccc(OC)cc1,Potency,[1],> 92 µM
same,Potency,[2],> 92 µM
same,Potency,[3],> 92 µM
same,Potency,[4],> 92 µM
same,Potency,[5],> 92 µM
same,Potency,[6],> 92 µM
same,outcome,[7],inactive
same,"activity change, negative = cytotoxicity",[8],0.243%
same,Potency,[9],inactive
same,Potency,[10],inactive
same,Potency,[11],inactive
same,Potency,[12],inactive
same,Potency,[13],inactive
same,Potency,[14],inactive
same,caspase-3 activation,[15],0.323%
same,outcome,[16],inactive
same,outcome,[17],inactive
same,outcome,[18],inactive
same,outcome,[19],inactive
CCCCCCO,Potency,[1],> 92 µM
same,Potency,[2],> 92 µM
same,Potency,[3],> 92 µM
same,Potency,[4],> 92 µM
same,Potency,[5],> 92 µM
same,Potency,[6],> 92 µM
same,outcome,[7],inactive
same,"activity change, negative = cytotoxicity",[8],4.85%
same,Potency,[9],inactive
same,Potency,[10],inactive
same,Potency,[12],inactive
same,Potency,[13],inactive
same,caspase-3 activation,[15],-0.00564%
same,outcome,[16],inactive
same,outcome,[17],inactive
same,outcome,[18],inactive
same,outcome,[19],inactive
CC1=C(/C=C/C(C)=C/C=C/C(C)=C\C=O)C(C)(C)CCC1,Potency,[1],24.4 µM (active)
same,Potency,[2],22.2 µM (active)
same,Potency,[3],51.9 µM (active)
same,Potency,[4],66.1 µM (active)
same,Potency,[5],39.8 µM (active)
same,Potency,[6],31.7 µM (active)
same,outcome,[7],inactive
same,Potency,[8],25.1 µM (active)
same,"activity change, negative = cytotoxicity",[20],-120% (active)
same,Potency,[10],12.6 µM (active)
same,Potency,[11],20 µM (active)
same,Potency,[12],12.6 µM (active)
same,Potency,[13],12.6 µM (active)
same,Potency,[14],63.1 µM (active)
same,outcome,[18],inactive
CC(C)Nc1ccccc1,Potency,[1],> 92 µM
same,Potency,[2],> 92 µM
same,Potency,[3],> 92 µM
same,Potency,[4],> 92 µM
same,Potency,[5],> 92 µM
same,Potency,[6],> 92 µM
same,outcome,[7],inactive
same,"activity change, negative = cytotoxicity",[8],-9.13%
same,Potency,[9],inactive
same,Potency,[10],inactive
same,Potency,[11],inactive
same,Potency,[12],inactive
same,Potency,[13],inactive
same,Potency,[14],inactive
same,caspase-3 activation,[15],2.39%
same,outcome,[16],inactive
same,outcome,[17],inactive
same,outcome,[18],inactive
NC=O,Potency,[1],> 92 µM
same,Potency,[2],> 92 µM
same,Potency,[3],> 92 µM
same,Potency,[4],> 92 µM
same,Potency,[5],> 92 µM
same,Potency,[6],> 92 µM
same,outcome,[7],inactive
same,"activity change, negative = cytotoxicity",[8],1.82%
same,Potency,[20],inactive
same,Potency,[10],inactive
same,Potency,[11],inactive
same,Potency,[12],inactive
same,Potency,[13],inactive
same,caspase-3 activation,[15],2.21%
same,outcome,[16],inactive
same,outcome,[17],inactive
same,outcome,[18],inactive
same,outcome,[19],inactive
O=C(O)CN(CC(=O)O)CC(=O)O,Potency,[1],> 92 µM
same,Potency,[2],> 92 µM
same,Potency,[3],> 92 µM
same,Potency,[4],> 92 µM
same,Potency,[5],> 92 µM
same,Potency,[6],> 92 µM
same,outcome,[7],inactive
same,"activity change, negative = cytotoxicity",[8],-5.01%
same,Potency,[9],inactive
same,Potency,[10],inactive
same,Potency,[11],inactive
same,Potency,[12],inactive
same,Potency,[13],inactive
same,Potency,[14],inactive
same,caspase-3 activation,[15],1.43%
same,outcome,[16],inactive
same,outcome,[17],inactive
same,outcome,[18],inactive
same,outcome,[19],inactive
CC(C)Cc1nccs1,Potency,[1],> 92 µM
same,Potency,[2],> 92 µM
same,Potency,[3],> 92 µM
same,Potency,[4],> 92 µM
same,Potency,[5],> 92 µM
same,Potency,[6],> 92 µM
same,outcome,[7],inactive
same,Potency,[20],inactive
same,Potency,[9],inactive
same,Potency,[10],inactive
same,Potency,[13],inactive
same,Potency,[14],inactive
same,outcome,[16],inactive
same,outcome,[17],inactive
same,outcome,[19],inactive
CCNc1cc(O)ccc1C,Potency,[1],> 92 µM
same,Potency,[2],> 92 µM
same,Potency,[3],> 92 µM
same,Potency,[4],> 92 µM
same,Potency,[5],> 92 µM
same,Potency,[6],> 92 µM
same,"activity change, negative = cytotoxicity",[8],4.09%
same,Potency,[20],inactive
same,Potency,[9],inactive
same,Potency,[10],inactive
same,Potency,[12],inactive
same,Potency,[13],inactive
same,Potency,[14],inactive
same,caspase-3 activation,[15],0.87%
same,outcome,[16],inactive
same,outcome,[17],inactive
same,outcome,[18],inactive
same,outcome,[19],inactive
